Reference: the supplement of paper PMC11732987, “Enantioselective OTUD7B fragment discovery through chemoproteomics screening and high-throughput optimisation” (Communications Chemistry, 2025)

Columns and labels:
Assay in all cases: log2 ratio of Biotin-Ahx-Ub-VS probe labelling (fragment/DMSO); higher = less target engagement (more negative = stronger competition), active = hit call of the paper (q ≤ 0.05, log2 ratio ≤ -1)
Conditions in all cases: compound concentration: 200 uM; treatment time: 3 h
[1] = molecular target: T1, USP42 (UniProt Q9H9J4)
T1 sequence (whole entry): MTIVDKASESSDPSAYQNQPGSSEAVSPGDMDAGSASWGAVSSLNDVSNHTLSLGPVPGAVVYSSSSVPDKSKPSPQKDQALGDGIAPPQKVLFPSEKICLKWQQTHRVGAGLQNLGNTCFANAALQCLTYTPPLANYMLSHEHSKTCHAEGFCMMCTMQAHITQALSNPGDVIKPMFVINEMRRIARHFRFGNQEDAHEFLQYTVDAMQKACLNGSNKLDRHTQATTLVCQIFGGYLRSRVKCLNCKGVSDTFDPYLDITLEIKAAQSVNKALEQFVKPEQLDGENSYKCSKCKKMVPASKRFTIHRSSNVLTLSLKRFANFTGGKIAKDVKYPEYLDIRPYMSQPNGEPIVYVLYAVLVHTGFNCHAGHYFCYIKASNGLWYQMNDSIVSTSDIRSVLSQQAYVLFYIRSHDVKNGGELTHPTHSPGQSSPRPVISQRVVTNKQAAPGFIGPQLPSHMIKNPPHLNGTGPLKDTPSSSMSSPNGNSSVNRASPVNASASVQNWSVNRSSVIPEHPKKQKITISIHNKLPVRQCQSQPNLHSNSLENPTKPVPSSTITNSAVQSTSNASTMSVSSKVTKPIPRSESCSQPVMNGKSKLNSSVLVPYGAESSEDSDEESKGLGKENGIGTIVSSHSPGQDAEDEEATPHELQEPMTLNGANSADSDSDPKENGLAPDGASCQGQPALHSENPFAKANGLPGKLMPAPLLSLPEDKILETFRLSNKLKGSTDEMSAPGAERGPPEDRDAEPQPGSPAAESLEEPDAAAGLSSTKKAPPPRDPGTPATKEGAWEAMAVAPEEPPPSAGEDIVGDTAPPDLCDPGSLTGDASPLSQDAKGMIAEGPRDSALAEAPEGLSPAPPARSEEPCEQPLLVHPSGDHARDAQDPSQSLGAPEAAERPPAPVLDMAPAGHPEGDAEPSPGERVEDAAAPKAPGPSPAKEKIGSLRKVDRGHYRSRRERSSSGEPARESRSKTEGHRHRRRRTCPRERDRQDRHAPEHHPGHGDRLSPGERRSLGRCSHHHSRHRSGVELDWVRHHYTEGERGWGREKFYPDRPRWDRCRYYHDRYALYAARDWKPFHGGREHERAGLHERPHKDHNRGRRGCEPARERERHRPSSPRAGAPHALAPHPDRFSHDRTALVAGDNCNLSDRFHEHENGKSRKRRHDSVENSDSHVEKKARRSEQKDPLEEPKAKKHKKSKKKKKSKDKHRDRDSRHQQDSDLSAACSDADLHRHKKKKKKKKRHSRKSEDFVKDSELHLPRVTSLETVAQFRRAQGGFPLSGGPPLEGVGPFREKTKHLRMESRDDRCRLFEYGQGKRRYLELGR
Procedure, shortened: (§1)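 Using Biotin-Ahx-Ub-VS at 0.5 µM final for 1 h, DUBs were labelled in HEK293T lysate (495 µg per sample) that had first been treated in triplicate with fragment at 200 µM or vehicle for 3 h. NeutrAvidin enrichment, LysC and trypsin digestion and diaPASEF LC-MS/MS followed. Spectronaut label-free quantities were global-median-normalised. Values are average log2 fragment/vehicle ratios by unpaired t-test, using proteins with ≥2 unique peptides.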

[2] = molecular target: USP46 (UniProt P62068)
USP46, sequence (P62068 whole entry): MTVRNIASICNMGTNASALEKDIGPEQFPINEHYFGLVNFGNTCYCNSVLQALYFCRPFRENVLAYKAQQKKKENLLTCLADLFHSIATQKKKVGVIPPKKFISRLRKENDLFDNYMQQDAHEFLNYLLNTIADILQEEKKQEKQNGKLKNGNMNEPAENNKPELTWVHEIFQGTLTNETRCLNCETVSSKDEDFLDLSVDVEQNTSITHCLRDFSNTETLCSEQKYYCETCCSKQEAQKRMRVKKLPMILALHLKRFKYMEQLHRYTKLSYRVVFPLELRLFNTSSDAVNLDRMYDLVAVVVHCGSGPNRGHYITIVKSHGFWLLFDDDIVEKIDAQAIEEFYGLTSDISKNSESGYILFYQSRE
Procedure, shortened: as §1

[3] = molecular target: T2, USP47 (UniProt Q96K76)
T2 sequence (whole entry): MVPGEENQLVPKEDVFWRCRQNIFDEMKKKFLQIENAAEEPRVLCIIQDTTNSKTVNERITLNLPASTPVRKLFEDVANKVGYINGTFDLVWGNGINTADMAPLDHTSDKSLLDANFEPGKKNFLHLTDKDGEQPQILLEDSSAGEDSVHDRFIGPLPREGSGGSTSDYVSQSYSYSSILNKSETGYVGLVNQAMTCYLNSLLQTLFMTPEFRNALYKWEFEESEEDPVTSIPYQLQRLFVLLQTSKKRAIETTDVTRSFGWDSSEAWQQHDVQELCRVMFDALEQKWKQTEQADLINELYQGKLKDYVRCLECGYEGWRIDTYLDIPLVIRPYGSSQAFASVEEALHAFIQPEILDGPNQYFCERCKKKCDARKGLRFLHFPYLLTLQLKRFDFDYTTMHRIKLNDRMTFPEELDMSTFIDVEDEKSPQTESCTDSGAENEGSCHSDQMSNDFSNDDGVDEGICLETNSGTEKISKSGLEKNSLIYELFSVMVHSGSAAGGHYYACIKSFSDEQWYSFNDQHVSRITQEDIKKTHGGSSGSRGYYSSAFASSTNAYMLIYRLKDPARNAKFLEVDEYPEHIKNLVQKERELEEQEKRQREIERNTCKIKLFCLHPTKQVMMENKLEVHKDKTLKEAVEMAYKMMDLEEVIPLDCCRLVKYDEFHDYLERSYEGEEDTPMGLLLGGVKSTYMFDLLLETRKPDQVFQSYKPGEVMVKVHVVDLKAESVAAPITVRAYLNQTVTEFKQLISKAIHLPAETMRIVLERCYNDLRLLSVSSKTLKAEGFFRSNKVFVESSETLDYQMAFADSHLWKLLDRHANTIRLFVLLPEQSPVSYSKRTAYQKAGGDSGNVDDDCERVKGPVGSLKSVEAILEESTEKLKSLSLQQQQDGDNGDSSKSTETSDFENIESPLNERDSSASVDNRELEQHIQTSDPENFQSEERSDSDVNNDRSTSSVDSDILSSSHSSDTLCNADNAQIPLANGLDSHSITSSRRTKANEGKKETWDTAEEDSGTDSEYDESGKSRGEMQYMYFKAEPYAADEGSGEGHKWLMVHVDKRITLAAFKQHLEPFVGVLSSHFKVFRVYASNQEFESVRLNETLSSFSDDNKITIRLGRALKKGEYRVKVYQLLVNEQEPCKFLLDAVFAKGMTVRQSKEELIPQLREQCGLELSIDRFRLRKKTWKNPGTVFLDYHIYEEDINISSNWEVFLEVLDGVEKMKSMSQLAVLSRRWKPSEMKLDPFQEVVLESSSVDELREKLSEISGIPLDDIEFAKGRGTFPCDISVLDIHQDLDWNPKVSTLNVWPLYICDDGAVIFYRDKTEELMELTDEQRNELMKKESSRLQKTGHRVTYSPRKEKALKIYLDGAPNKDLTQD
Procedure, shortened: as §1

[4] = molecular target: T3, USP48 (UniProt Q86UV5)
T3 sequence (whole entry): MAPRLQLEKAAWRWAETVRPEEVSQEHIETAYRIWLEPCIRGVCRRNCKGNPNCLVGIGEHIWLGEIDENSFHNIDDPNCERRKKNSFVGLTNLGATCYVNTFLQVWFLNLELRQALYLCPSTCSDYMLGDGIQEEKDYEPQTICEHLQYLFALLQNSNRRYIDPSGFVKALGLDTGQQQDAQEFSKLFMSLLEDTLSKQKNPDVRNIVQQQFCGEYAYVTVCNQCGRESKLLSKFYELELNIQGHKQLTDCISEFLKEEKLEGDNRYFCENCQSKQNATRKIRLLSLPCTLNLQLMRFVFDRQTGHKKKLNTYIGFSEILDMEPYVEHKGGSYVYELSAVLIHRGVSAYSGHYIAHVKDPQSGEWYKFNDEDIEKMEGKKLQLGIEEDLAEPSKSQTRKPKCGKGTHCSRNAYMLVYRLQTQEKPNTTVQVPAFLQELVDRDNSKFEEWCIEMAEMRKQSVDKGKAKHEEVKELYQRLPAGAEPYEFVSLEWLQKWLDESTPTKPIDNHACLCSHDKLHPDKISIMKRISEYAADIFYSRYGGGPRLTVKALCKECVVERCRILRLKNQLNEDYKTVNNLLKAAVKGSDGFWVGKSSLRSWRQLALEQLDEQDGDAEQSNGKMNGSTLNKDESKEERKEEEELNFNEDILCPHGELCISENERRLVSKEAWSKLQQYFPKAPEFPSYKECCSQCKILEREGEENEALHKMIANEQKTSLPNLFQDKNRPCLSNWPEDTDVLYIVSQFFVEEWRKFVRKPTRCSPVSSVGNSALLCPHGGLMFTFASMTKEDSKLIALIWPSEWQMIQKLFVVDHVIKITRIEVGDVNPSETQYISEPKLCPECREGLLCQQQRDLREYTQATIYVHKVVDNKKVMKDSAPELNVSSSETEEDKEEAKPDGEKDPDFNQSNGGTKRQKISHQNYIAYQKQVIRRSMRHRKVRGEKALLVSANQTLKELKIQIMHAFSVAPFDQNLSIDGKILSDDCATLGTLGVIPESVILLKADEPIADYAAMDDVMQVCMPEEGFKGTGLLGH
Procedure, shortened: as §1

[5] = molecular target: T4, USP5 (UniProt P45974)
T4 sequence (whole entry): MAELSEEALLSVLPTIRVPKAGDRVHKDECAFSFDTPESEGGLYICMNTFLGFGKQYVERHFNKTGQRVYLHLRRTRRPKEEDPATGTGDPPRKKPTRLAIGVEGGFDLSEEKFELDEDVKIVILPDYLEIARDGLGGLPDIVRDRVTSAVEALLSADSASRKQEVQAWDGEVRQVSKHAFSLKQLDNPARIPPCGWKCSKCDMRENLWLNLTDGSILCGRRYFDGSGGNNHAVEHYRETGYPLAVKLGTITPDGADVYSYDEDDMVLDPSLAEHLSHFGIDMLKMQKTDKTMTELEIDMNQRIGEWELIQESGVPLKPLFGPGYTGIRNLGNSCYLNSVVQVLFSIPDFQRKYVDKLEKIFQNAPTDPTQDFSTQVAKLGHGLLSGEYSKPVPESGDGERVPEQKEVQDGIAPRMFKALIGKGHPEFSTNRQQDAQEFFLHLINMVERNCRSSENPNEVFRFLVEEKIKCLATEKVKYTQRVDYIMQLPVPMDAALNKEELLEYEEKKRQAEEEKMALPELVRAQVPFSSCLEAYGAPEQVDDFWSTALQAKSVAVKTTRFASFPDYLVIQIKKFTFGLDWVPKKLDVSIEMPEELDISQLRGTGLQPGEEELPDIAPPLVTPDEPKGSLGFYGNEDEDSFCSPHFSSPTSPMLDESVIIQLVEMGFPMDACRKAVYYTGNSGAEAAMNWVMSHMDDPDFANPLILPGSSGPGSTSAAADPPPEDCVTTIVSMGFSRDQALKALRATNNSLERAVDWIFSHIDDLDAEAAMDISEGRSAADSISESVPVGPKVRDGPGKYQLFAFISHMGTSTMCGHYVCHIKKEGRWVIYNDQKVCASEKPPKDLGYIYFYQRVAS
Procedure, shortened: as §1

[6] = molecular target: USP54 (UniProt Q70EL1)
USP54, sequence (Q70EL1 whole entry): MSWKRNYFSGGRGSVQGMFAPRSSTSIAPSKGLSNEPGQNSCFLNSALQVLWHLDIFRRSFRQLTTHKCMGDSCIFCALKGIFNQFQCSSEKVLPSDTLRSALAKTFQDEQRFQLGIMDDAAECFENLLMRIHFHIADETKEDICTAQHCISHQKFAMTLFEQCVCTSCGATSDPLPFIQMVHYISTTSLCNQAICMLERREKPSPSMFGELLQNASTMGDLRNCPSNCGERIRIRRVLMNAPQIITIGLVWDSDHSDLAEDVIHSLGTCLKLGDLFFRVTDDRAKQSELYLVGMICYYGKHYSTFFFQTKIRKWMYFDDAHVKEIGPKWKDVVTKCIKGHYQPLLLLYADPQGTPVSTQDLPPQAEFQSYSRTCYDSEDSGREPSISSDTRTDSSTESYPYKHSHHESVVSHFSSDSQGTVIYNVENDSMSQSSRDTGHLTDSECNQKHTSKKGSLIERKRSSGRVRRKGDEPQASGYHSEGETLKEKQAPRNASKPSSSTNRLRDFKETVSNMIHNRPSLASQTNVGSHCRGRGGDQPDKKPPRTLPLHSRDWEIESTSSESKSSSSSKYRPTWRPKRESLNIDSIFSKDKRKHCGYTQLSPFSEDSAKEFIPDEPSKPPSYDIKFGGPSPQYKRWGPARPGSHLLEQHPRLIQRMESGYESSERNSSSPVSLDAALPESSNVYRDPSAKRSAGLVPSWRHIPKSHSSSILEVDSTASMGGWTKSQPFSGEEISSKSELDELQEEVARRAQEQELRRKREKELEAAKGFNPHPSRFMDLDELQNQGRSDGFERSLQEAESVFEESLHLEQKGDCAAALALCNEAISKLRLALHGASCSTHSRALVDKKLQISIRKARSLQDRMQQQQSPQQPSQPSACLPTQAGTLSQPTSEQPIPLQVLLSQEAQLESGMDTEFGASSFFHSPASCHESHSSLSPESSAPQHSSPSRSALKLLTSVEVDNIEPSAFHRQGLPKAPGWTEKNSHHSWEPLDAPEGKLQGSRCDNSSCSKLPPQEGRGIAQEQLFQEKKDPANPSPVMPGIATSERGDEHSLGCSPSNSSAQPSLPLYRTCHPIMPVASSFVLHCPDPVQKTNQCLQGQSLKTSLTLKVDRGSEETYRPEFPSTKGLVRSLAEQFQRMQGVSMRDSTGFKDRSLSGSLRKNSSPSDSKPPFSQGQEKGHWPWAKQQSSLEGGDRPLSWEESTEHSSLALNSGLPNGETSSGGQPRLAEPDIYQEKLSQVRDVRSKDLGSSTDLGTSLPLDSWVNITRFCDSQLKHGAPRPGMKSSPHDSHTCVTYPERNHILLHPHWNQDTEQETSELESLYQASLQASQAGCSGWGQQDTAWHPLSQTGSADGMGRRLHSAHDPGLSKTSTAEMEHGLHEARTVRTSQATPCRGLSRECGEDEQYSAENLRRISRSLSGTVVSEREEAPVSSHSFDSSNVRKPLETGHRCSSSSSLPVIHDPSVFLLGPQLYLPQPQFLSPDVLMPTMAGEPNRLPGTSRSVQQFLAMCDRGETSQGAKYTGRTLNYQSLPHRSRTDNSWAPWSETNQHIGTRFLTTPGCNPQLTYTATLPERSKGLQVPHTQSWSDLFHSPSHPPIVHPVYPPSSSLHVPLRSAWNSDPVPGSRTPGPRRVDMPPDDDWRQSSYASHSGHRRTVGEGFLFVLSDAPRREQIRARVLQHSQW
Procedure, shortened: as §1

[7] = molecular target: USP7 (UniProt Q93009)
USP7, sequence (Q93009 whole entry, looked up): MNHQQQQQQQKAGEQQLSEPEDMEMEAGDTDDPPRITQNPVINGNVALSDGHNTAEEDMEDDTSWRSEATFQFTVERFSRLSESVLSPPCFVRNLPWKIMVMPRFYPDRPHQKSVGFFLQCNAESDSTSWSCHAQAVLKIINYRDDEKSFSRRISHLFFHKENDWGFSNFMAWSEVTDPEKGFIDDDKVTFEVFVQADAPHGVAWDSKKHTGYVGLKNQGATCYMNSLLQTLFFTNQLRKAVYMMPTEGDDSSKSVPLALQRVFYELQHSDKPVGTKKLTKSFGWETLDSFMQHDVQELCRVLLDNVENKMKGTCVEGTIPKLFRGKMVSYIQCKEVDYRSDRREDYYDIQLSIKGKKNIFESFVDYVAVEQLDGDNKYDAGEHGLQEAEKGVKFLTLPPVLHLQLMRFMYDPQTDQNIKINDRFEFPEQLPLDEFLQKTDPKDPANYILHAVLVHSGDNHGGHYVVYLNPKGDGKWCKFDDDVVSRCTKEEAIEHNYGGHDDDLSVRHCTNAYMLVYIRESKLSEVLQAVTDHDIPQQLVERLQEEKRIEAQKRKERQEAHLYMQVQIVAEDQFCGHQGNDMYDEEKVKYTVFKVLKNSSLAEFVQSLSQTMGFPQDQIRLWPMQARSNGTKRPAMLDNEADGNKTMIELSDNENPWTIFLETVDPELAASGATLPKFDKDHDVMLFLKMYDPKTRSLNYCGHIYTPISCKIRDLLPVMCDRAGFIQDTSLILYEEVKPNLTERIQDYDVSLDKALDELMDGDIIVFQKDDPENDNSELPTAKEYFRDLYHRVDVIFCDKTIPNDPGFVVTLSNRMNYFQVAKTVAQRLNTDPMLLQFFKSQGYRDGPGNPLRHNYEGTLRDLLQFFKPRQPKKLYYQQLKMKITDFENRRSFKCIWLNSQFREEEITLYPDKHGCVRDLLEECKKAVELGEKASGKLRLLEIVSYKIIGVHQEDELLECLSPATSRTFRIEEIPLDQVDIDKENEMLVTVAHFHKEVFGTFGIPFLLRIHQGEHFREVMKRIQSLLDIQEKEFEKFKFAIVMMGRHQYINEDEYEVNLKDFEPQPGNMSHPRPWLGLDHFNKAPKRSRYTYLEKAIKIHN
Procedure, shortened: as §1

[8] = molecular target: T5, USP8 (UniProt P40818)
T5 sequence (whole entry): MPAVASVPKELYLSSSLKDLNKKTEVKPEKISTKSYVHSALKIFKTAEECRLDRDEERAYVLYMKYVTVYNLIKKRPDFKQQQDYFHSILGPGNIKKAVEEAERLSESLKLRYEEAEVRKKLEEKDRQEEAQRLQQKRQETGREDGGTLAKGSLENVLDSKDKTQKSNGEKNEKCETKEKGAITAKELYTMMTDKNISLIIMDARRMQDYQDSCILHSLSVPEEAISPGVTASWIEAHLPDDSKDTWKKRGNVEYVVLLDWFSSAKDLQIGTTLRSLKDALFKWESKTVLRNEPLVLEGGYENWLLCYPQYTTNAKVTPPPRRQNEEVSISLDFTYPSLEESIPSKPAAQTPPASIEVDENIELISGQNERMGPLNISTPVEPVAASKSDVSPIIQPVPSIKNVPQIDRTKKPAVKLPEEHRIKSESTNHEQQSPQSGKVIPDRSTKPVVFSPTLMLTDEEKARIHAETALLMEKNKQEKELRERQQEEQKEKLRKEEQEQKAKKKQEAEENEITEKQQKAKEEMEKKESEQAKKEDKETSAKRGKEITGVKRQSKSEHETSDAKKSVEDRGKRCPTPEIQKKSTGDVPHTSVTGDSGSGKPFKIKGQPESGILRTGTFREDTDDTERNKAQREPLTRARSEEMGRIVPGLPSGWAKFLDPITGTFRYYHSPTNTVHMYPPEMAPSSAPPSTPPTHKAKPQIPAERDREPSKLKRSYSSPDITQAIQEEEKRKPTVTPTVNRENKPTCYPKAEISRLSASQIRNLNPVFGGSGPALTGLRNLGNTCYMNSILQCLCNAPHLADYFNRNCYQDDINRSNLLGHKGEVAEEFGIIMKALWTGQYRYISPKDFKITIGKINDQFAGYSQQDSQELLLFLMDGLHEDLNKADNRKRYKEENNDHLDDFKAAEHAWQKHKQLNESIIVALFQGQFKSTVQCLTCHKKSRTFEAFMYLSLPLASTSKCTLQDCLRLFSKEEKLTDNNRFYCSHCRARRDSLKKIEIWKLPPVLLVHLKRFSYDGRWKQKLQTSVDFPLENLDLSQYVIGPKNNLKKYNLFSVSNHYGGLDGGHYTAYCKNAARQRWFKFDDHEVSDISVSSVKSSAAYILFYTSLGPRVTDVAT
Procedure, shortened: as §1

[9] = molecular target: USP9X (UniProt Q93008)
Procedure, shortened: as §1

[10] = molecular target: UniProt O00487
UniProt O00487, sequence (O00487 whole entry): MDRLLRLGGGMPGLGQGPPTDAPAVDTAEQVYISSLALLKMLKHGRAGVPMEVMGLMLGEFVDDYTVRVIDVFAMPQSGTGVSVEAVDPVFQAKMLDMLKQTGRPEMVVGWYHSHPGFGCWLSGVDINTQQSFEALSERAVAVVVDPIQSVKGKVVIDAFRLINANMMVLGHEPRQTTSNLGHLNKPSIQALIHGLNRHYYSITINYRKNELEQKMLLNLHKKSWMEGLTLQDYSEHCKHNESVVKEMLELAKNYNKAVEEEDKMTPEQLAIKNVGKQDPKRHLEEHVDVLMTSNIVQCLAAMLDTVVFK
Procedure, shortened: as §1

Measured: log2 ratio of Biotin-Ahx-Ub-VS probe labelling

O=C(CCl)Nc1ccc(F)cc1F
inactive: [1] -0.555 | [2] -0.0216 | [3] -0.211 | [4] -0.0331 | [5] -0.0493 | [6] 0.615 | [7] -0.0738 | [8] -0.257 | [9] -0.218 | [10] -0.099

COc1cc(Cl)c(C)cc1NC(=O)CCl
inactive: [1] -0.591 | [2] -0.0884 | [3] -0.965 | [4] -0.36 | [5] -0.267 | [6] 0.718 | [7] -0.373 | [8] -0.251 | [9] -0.645 | [10] -0.246

O=C(CCl)N1CCC(O)(Cc2ccc(F)cc2)C1 (stereo not given)
inactive: [1] 0.0317 | [2] -0.0773 | [3] -0.574 | [4] -0.434 | [5] 0.465 | [6] -0.501 | [7] -0.133 | [8] -0.169 | [9] 0.0751 | [10] -0.0616

O=C(CCl)N1CCC(C(=O)N2CCCCCC2)CC1
inactive: [1] 0.671 | [2] -0.142 | [3] -0.239 | [4] -0.0351 | [5] 0.0959 | [6] 0.452 | [7] -0.714 | [8] -0.0368 | [9] -0.297 | [10] -0.112
